In PubChem BioAssay (NCI) one finds growth data, which are given here for 40 compounds.

The panel holds about 83,000 compounds, 20% with a hit somewhere; the sample as a whole holds those more often.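 How to read the values: 0–100, growth inhibition (40 = 60% inhibited); 0, no net growth; -100 to 0, cell death (-40 = 40% of starting cells died; -100 = all dead).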 Values without a mark were called inactive. Activity calls are given as the source filed them.

This assay relates to SK-MEL-5 melanoma. Nature of the assay: NCI-60 one-dose screen, 48 h (100 = growth as untreated, 0 = no growth, -100 = all killed). The settings on record: 10 µM unless noted. As to the method: Growth inhibition of the SK-MEL-5 human tumor cell line is measured as a screen for anti-cancer activity. Cells are grown in 96 well plates and exposed to the test compound for 48 hours. Compounds are tested at a single concentration, which is 10^-5 M for most compounds. The reported endpoint is percent growth (GI% or GIPRCNT), where numbers from 0 - 100% represent growth inhibition, and numbers from -100% - 0 represent cell death. For example, a value of 40 represents 60% growth inhibition. A value of 0 means no net growth occurred over the course of the experiment. A value of -40 indicates 40% of cells at the beginning of the experiment died by the end of the experiment. A value of -100 means all cells are dead at the end of the experiment.
NCI-60 Human Tumor Cell Lines Screen was performed using the standard one-dose NCI protocol, which is described in more detail at https://dtp.cancer.gov/discovery_development/nci-60/default.htm.
Compounds with GIPRCNT values below 10 were considered active. Activity score was based on GIPRCNT using the following formula: […]
Score is 0 for GIPRCNT values of 100 or above, 50 for GIPRCNT values of 0, and 100 for GIPRCNT values of -100.
Consider `Nc1ccc(S(=O)(=O)c2ccc(NO)cc2)cc1`, for which the growth is 102%.

For `Oc1ccc([S+](c2ccc(O)cc2)c2ccc(O)cc2)cc1`, the growth is 100%.

Consider `O=C(CCl)c1ccc2c(c1)CCCC2`, for which the growth is 106%.

For the compound `CCCCCCN(CCCCCC)CCC(=O)Nc1ccc(S(=O)(=O)c2ccc(NC(=O)CCN(CCCCCC)CCCCCC)cc2)cc1`, the growth was 90%.

For `CC1CCCCC[N+]12CCCC2` (stereo not given), the growth is 99.5%.

Regarding `COC(=O)c1ccc2[nH]c(O)c(C(=Nc3ccc(N(C)C(=O)CN4CCN(C)CC4)cc3)c3ccc(N)cc3)c2c1`, the growth was 85.2%.

For `CC(C)(C)C(=O)OCOP(=O)(OCOC(=O)C(C)(C)C)C1CC(O)N(O)C1=O` (stereo not given), the growth is 58.4%.

Take `CN(C)CCOC(=O)C(C)(C)C`: the growth was 105%.

For `COc1ccc(/C=C(/C(=O)N2CCN(c3ccc(C)cc3)CC2)c2cc(OC)c(OC)c(OC)c2)cc1N`, the growth is -30.7% (active).

Take `COc1cc(OC)c(/C=C/c2ccc3ccccc3[n+]2C)c(OC)c1`: the growth was -74% (active).

For the compound `O=C(Nc1cccc(Cn2c(=O)[nH]c3ccc(Oc4ncccn4)cc3c2=O)c1)c1cccc(F)c1`, the growth was 65.5%.

With `CC(=O)NCCN`, the growth is 108%.

In the case of `CCCCCCCCCCC(C[N+](C)(C)C/C=C/c1ccccc1)C(O)c1ccccc1` (stereo not given), the growth is 30.6%.

Turning to `CC(C)(C)C(=O)CCCCCCCC/C=C/CCCC(O)c1ccco1` (stereo not given), the growth was 107%.

On to `CCC(C)CC(N)O` (stereo not given), for which the growth is 99.9%.

`COc1ccc(C(O)(c2ccccc2)C(C(=O)O)c2ccccc2)cc1` (stereo not given): the growth is 102%.

Turning to `Cc1ncc(C(=O)Nc2ccc(CN3CCN(C)CC3)c(C(F)(F)F)c2)cc1C#Cc1c(N)ncc2ccc(F)cc12`, the growth was -70.2% (active).

In the case of `CCn1cnc(C[C@H](NC(=O)[C@@H](NC(=O)Nc2cc(C(F)(F)F)cc(C(F)(F)F)c2)C(C)C)C(=O)OC)c1`, the growth is -98% [100 µM] (active).

Turning to `Nc1nc2c(c3ncncc13)C(c1cccc(C(F)(F)F)c1)Cc1ncncc1-2` (stereo not given), the growth was 21.1%.

On to `O=c1[nH]c2cc(O)ccc2n2cc3c(F)cccc3c12`, for which the growth is 8.21% (active).

Turning to `Cc1c(Cc2ccccc2)c(=O)oc2c(C)c(OCC(=O)n3nc(C#N)cc3N)ccc12`, the growth was 103%.

On to `CCCOC(=O)c1c(C)n(C)c2scc[n+]12`, for which the growth is 102%.

For `Cc1cc2cn3c4ccc(O)cc4nc(N)c3c2cc1C`, the growth is -62.4% (active).

For the compound `Oc1ccc2ccccc2c1/C=N\Nc1ccccn1`, the growth was 13.3%.

Turning to `COc1ccc(Oc2[nH]n(C3=Nc4ccccc4Sc4ccccc43)c(=O)c2C#N)cc1`, the growth was 84.8%.

Consider `COc1nc(OC)nc(-c2cc(-c3cc(OC)c(OC)c(OC)c3)no2)n1`, for which the growth is 88.2%.

Consider `Cc1cc2c(-c3nc4ccccc4[nH]3)c(O)c(O)cc2c(O)c1-c1c(C)cc2c(-c3nc4ccccc4[nH]3)c(O)c(O)cc2c1O`, for which the growth was -8.04% (active).

Turning to `Cc1c(C(N)=O)sc2c1c(=O)n(Cc1ccccc1)c1nnc(S(C)(=O)=O)n21`, the growth is 74.8%.

As to `CC[N+](C)(C)N`, the growth is 95.4%.

In the case of `O=C(C(=O)N1CCOCC1)c1ccc(O[C@H]2O[C@H](CO)[C@@H](O)[C@H](O)[C@@H]2O)cc1`, the growth was 97.4%.

`CC(C)OC(=O)Nn1cnc2ccccc21`: the growth is 108%.

`Brc1c(-c2ccncc2)nc2n1CCS2`: the growth is 103%.

On to `COc1ccc2cn3c4ccc(O)cc4[nH]c(=O)c3c2c1`, for which the growth was 10.9%.

For `O=C(O)c1ccc(Br)nc1`, the growth is 102%.

On to `CCCCCCNC(=O)Oc1ccc(/C(=C(/C)Cc2ccc(OC)cc2)c2ccc(OCCN3CCCCC3)cc2)cc1`, for which the growth is 80.4%.

For `Cc1cc(CSc2ccc(Cl)cc2)ccc1N`, the growth is 103%.

Turning to `CCOC(=O)C1C(=O)C(=O)N(C(C)C)C1C(=O)OCC` (stereo not given), the growth was 103%.

For the compound `CNc1nc2ncn(C)c2c(=O)[nH]1`, the growth was 101%.

As for `O=C(NCCO)C(F)(F)F`, the growth was 115%.

For `C/C=C/C/C=C/[C@H](C)C[C@H](O)[C@@H]1C[C@@H]2O[C@H]2/C=C/[C@H](O)[C@@H](O)/C=C/C[C@H](C)CC(=O)O1`, the growth was 72.9%.
